# Test results from PubChem BioAssay (NCATS).
# Records with an inconclusive call do not appear. Entries that show only a call come without a potency. Active and inactive are the calls of the source. Calls come from the whole dose curve; as a rule, active = well fitted inhibition curve with a large enough effect; inconclusive = small, poorly fitted or top-dose-only effect; inactive = flat fitted curve, though single readings scatter.
# Assays:
# Assay in all cases: qHTS profiling for inhibitors of Plasmodium falciparum proliferation (AID 504749); note: nearly all actives have a fitted effect of over 60% in size
# Details in all cases: P. falciparum in erythrocytes, SYBR Green DNA, 72 h; series mostly up to 28.7 µM
# CP262 = system: CP262
# Procedure, shortened: (§1)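 Parasite proliferation within erythrocytes, 72 h exposure. Endpoint: SYBR Green I fluorescence after overnight lysis at room temperature. Controls: 0.29 uM artemisinin, DMSO.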
# CP265 = system: CP265
# Procedure, shortened: as §1
# CP266 = system: CP266
# Procedure, shortened: as §1
# CP268 = system: CP268
# Procedure, shortened: as §1
# CP269 = system: CP269
# Procedure, shortened: as §1
# CP286 = system: CP286
# Procedure, shortened: as §1
# CP291 = system: CP291
# Procedure, shortened: as §1
# CP297 = system: CP297
# Procedure, shortened: as §1
# CP305 = system: CP305
# Procedure, shortened: as §1
# CP315 = system: CP315
# Procedure, shortened: as §1
# CP325 = system: CP325
# Procedure, shortened: as §1
# CP329 = system: CP329
# Procedure, shortened: as §1
# CP335 = system: CP335
# Procedure, shortened: as §1
# DFO2036 = system: DFO2036
# Procedure, shortened: as §1
# DIV14 = system: DIV14
# Procedure, shortened: as §1
# DIV17 = system: DIV17
# Procedure, shortened: as §1
# DIV30 = system: DIV30
# Procedure, shortened: as §1
# Dd2 = system: Dd2
# Procedure, shortened: as §1
# ECU = system: ECU
# Procedure, shortened: as §1
# FAB9 = system: FAB9
# Procedure, shortened: as §1
# Potency is the fitted concentration of half-maximal effect.
SMILES,Potency (CP262),Potency (CP265),Potency (CP266),Potency (CP268),Potency (CP269),Potency (CP286),Potency (CP291),Potency (CP297),Potency (CP305),Potency (CP315),Potency (CP325),Potency (CP329),Potency (CP335),Potency (DFO2036),Potency (DIV14),Potency (DIV17),Potency (DIV30),Potency (Dd2),Potency (ECU),Potency (FAB9)
Cc1c(C(C)C)c(=O)n(-c2ccccc2)n1C,inactive,inactive,inactive,inactive,inactive,inactive,inactive,inactive,inactive,inactive,inactive,inactive,inactive,inactive,inactive,inactive,inactive,inactive,inactive,inactive
OCc1ccccc1O,inactive,inactive,inactive,inactive,inactive,inactive,inactive,inactive,inactive,inactive,inactive,inactive,inactive,inactive,inactive,inactive,inactive,inactive,inactive,inactive
O=C(COc1ccc(Cl)cc1)N1CCN(Cc2ccc3c(c2)OCO3)CC1,inactive,inactive,inactive,inactive,inactive,inactive,inactive,inactive,inactive,inactive,inactive,inactive,inactive,inactive,inactive,inactive,inactive,inactive,inactive,inactive
C[N+]1(CCCCC[N+]2(C)CCCC2)CCCC1,inactive,inactive,inactive,inactive,inactive,inactive,inactive,inactive,inactive,inactive,inactive,inactive,inactive,inactive,inactive,inactive,inactive,inactive,inactive,inactive
Cc1cccn2c(=O)c(-c3nnn[nH]3)cnc12,inactive,inactive,inactive,inactive,inactive,inactive,inactive,inactive,inactive,inactive,inactive,inactive,inactive,inactive,inactive,inactive,inactive,inactive,inactive,inactive
CC(C)COC(=O)OCN1C(=O)CN(CCN2CC(=O)N(COC(=O)OCC(C)C)C(=O)C2)CC1=O,inactive,inactive,inactive,inactive,inactive,inactive,inactive,inactive,inactive,inactive,inactive,inactive,inactive,inactive,inactive,inactive,inactive,inactive,inactive,inactive
CC(=O)Oc1ccc(C(=C2CCCCC2)c2ccc(OC(C)=O)cc2)cc1,inactive,inactive,inactive,inactive,inactive,inactive,inactive,inactive,inactive,inactive,inactive,inactive,inactive,inactive,inactive,inactive,inactive,inactive,inactive,inactive
CCCCC1=NC2(CCCC2)C(=O)N1Cc1ccc(-c2ccccc2-c2nn[nH]n2)cc1,inactive,inactive,inactive,inactive,inactive,inactive,inactive,inactive,inactive,inactive,inactive,inactive,inactive,inactive,,inactive,inactive,inactive,inactive,inactive
CN1C2CCC1CC(OC(=O)c1c[nH]c3ccccc13)C2 (stereo not drawn),inactive,inactive,inactive,inactive,inactive,inactive,inactive,inactive,inactive,inactive,inactive,inactive,inactive,inactive,,inactive,inactive,inactive,inactive,inactive
N[C@@H](Cc1cnc[nH]1)C(=O)O,inactive,inactive,inactive,inactive,inactive,inactive,inactive,inactive,inactive,inactive,inactive,inactive,inactive,inactive,inactive,inactive,inactive,inactive,inactive,inactive
COc1cc(OC)cc(OC)c1,inactive,inactive,inactive,inactive,inactive,inactive,inactive,inactive,inactive,inactive,inactive,inactive,inactive,inactive,inactive,inactive,inactive,inactive,inactive,inactive
C[C@H]1C[C@H]2[C@@H]3CCC4=CC(=O)C=C[C@]4(C)[C@@]3(Cl)[C@@H](O)C[C@]2(C)[C@@]1(O)C(=O)CO,inactive,inactive,inactive,inactive,inactive,inactive,inactive,inactive,inactive,inactive,inactive,inactive,inactive,inactive,inactive,inactive,,inactive,inactive,inactive
NCCc1ccn[nH]1,inactive,inactive,inactive,inactive,inactive,inactive,inactive,inactive,inactive,inactive,inactive,inactive,inactive,inactive,inactive,inactive,inactive,inactive,inactive,inactive
Cc1cc(O)c(C(C)C)cc1Cl,inactive,inactive,inactive,inactive,inactive,inactive,inactive,inactive,inactive,inactive,inactive,inactive,inactive,inactive,inactive,,inactive,inactive,inactive,inactive
O=C1CCC(c2ccc(-n3ccnc3)cc2)=NN1,inactive,inactive,inactive,inactive,inactive,inactive,inactive,inactive,inactive,inactive,inactive,inactive,inactive,inactive,inactive,inactive,inactive,inactive,inactive,inactive
CCn1cc(C(=O)O)c(=O)c2cnc(N3CCCC3)nc21,inactive,inactive,inactive,inactive,inactive,inactive,inactive,inactive,inactive,inactive,inactive,inactive,inactive,inactive,inactive,inactive,inactive,inactive,inactive,inactive
COC1=CC(=O)C[C@@H](C)[C@]12Oc1c(Cl)c(OC)cc(OC)c1C2=O,inactive,inactive,inactive,inactive,inactive,inactive,inactive,inactive,inactive,inactive,inactive,inactive,inactive,inactive,,inactive,inactive,inactive,inactive,inactive
Nc1cc(Cl)c(NC2=NCCN2)c(Cl)c1,inactive,inactive,inactive,inactive,inactive,inactive,inactive,inactive,inactive,inactive,inactive,inactive,inactive,inactive,,inactive,inactive,inactive,inactive,inactive
CCCCOc1ccc(C(=O)CCN2CCCCC2)cc1,inactive,inactive,inactive,inactive,inactive,inactive,inactive,inactive,inactive,inactive,inactive,inactive,inactive,inactive,inactive,inactive,inactive,inactive,inactive,inactive
CCCn1c(=O)[nH]c(=O)c2[nH]cnc21,inactive,inactive,inactive,inactive,inactive,inactive,inactive,inactive,inactive,inactive,inactive,inactive,inactive,inactive,inactive,inactive,inactive,inactive,inactive,inactive
CC1=C(C(=O)OC(C)C)C(c2cccc([N+](=O)[O-])c2)C(C(=O)OC2CN(C(c3ccccc3)c3ccccc3)C2)=C(N)N1 (stereo not drawn),12 µM (active),7.94 µM (active),9.53 µM (active),9.53 µM (active),8.49 µM (active),5.01 µM (active),8.49 µM (active),13.5 µM (active),7.57 µM (active),13.5 µM (active),6.01 µM (active),6.01 µM (active),4.78 µM (active),7.08 µM (active),7.57 µM (active),9.53 µM (active),,11.2 µM (active),7.08 µM (active),
CCOC(=O)OC(C)OC1=C(C(=O)Nc2ccccn2)N(C)S(=O)(=O)c2ccccc21 (stereo not drawn),inactive,inactive,inactive,inactive,inactive,inactive,inactive,inactive,inactive,inactive,inactive,inactive,inactive,inactive,inactive,inactive,inactive,inactive,inactive,inactive
COc1cc(NS(C)(=O)=O)ccc1Nc1c2ccccc2nc2ccccc12,3.79 µM (active),1 µM (active),5.36 µM (active),3.38 µM (active),4.78 µM (active),2 µM (active),1.69 µM (active),4.78 µM (active),3.38 µM (active),6.75 µM (active),4.26 µM (active),4.78 µM (active),4.26 µM (active),2.82 µM (active),1.9 µM (active),1.51 µM (active),4.26 µM (active),,3.16 µM (active),3.98 µM (active)
CN1C(CCl)Nc2cc(Cl)c(S(N)(=O)=O)cc2S1(=O)=O (stereo not drawn),inactive,inactive,inactive,inactive,inactive,inactive,inactive,inactive,inactive,inactive,inactive,inactive,inactive,inactive,inactive,inactive,inactive,inactive,inactive,inactive
O=C(O)CCCCC(=O)O,inactive,inactive,inactive,inactive,inactive,inactive,inactive,inactive,inactive,inactive,inactive,inactive,,inactive,inactive,inactive,inactive,inactive,inactive,inactive
Nc1ccc(C(=O)Nc2ccccc2N)cc1,inactive,inactive,inactive,inactive,inactive,inactive,inactive,inactive,inactive,inactive,inactive,inactive,inactive,inactive,inactive,inactive,,inactive,inactive,inactive
CC(O)C(=O)O (stereo not drawn),inactive,inactive,inactive,inactive,inactive,inactive,inactive,inactive,inactive,inactive,inactive,inactive,,inactive,inactive,inactive,inactive,inactive,inactive,inactive
